Measured values as given in PubChem BioAssay AID2546 (National Center for Advancing Translational Sciences (NCATS), 2010).
Out of some 310,000 compounds screened, about 11,000 (3.5%) were called active. Entries that show only a call come without a potency. Inconclusive results (about 8%) are left out. The call rests on the fitted dose curve; in most records, active means well fitted inhibition curve with a large enough effect; inconclusive means small, poorly fitted or top-dose-only effect, or effect the other way; inactive means flat fitted curve, though single readings scatter. For the sample, actives were picked, then their nearest neighbours and some compounds at random.

Experiment: VP16 counterscreen qHTS for inhibitors of ROR gamma transcriptional activity;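 further: Gal4-VP16 expression switched on by copper sulfate through the metallothionein promoter; nearly all actives have a fitted effect of over 50% in size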
Conditions: Drosophila S2 Gal4-VP16 UAS-luciferase, luminescence, 20 h; series mostly up to 53.6 µM
Potency means the concentration at half of the fitted maximal effect.

SMILES	Potency	activity, negative = inhibition
N#Cc1cccc(NC(=O)COC(=O)c2ccccc2C(=O)c2ccc(Cl)c([N+](=O)[O-])c2)c1	7.08 µM (active)	
CC1=NN(C(=O)c2ccc(Br)cc2)C(O)(c2ccccc2)C1 (configuration not stated)		-2.82% [at 10 µM] (inactive)
Cc1ccc(CSCC(N)C(=O)O)cc1 (configuration not stated)	inactive	
Cc1ccc(C2=Nc3c(ccc4ccccc34)C(c3ccncc3)=NN2)cc1	inactive	
CC(C)(C)Nc1nc(-c2ccccn2)nc2ccccc12	3.98 µM (active)	
CCOC(OCC)c1ccc(/C=C\c2nccc(N)n2)cc1	inactive	
C=CCOc1ccc(/C=C2/C(=O)ON=C2C)cc1OCC	inactive	
COc1ccc(C(=O)Nc2ccc(C3(C#N)CCCC3)cc2)cc1OC	inactive	
COC(=O)C1[C@H]2SC(C)(C)C(C(=O)OC)N2C(=O)N1Cc1nc2ccccc2s1 (some centres not stated)	inactive	
O=C(N/N=C/c1c[nH]c2ccccc12)c1cc2ccccc2o1	inactive	
O=C(C1CC(=O)N(C2CCCCC2)C1)N1CCN(c2ccccc2)CC1 (configuration not stated)	inactive	
Cc1cccc(CCNS(=O)(=O)c2ccc3c(c2)NC(=O)CO3)c1	inactive	
CCc1cccc(C)c1N1C(=O)CN(Cc2ccccc2)C1=S	inactive	
C/C(=N\NC(=S)NCc1ccccc1)C1CCCCC1	1 µM (active)	
CCOc1ccc2c(c1)C(c1ccc(C)cc1)=NNC(c1ccc(C)cc1)=N2	15.8 µM (active)	
CC1CCN(C(=O)/C(=C\c2ccccc2)NC(=O)c2ccccc2)CC1	inactive	
COc1ccc(C(=O)NC2CC2)cc1OC1CCN(Cc2ccc(SC)cc2)CC1	inactive	
O=C(NCCCc1ccccc1)C(=O)c1c[nH]c2ccccc12	inactive	
O=C(NNC(=S)Nc1ccc(F)cc1)[C@H]1C[C@@H]1c1ccccc1	inactive	
COc1ccc(CN(C)C(=O)c2cc(-c3ccc(C)cc3C)nc3ccccc23)c(OC)c1OC	inactive	
Cc1csc(NC(=S)Nc2cccc(Cl)c2)n1	1 µM (active)	
COc1ccc(CS(=O)/C(Cl)=C(/Cl)C(=O)Nc2ccc(OC)nc2)cc1 (configuration not stated)	3.98 µM (active)	

SMILES	Potency	activity, negative = inhibition
CC(=O)Nc1cccc(NC(=O)c2c(-c3ccccc3)noc2C)c1	inactive	
Cc1cccc(OCC(=O)NCC(=O)N/N=C/c2ccc(N(C)C)cc2)c1	inactive	
COCCN(C(=O)CCC(=O)Nc1nccs1)C(C(=O)NCCC(C)C)c1ccc(F)cc1 (configuration not stated)	3.55 µM (active)	
Cn1c(CO)cnc1SCc1ccccc1	inactive	
O=C(/C=C/c1ccc(Cl)cc1)N1CCN(c2ccccc2[N+](=O)[O-])CC1	inactive	
CCOC(=O)[C@@H]1[C@H]2COc3cc(OC)ccc3[C@H]2N2C(=O)N(c3ccc(F)cc3)C(=O)[C@]12C	inactive	
CCOc1ccc(/C=N/NC(N)=S)cc1	10 µM (active)	
Cc1ccc(OCc2cc(C(=O)N(C)CCc3ccccc3)no2)cc1C	inactive	
COCC1CCN(C(=O)CCc2nnc(C3(c4ccc(Cl)cc4)CCC3)o2)C1 (configuration not stated)	inactive	
O=C1CCC(C(=O)N2CCN(c3ccccc3Cl)CC2)CN1CC1CCCCC1 (configuration not stated)	inactive	
O=C(NC(=S)N1CCc2ccccc21)c1ccco1	3.16 µM (active)	
Cc1cccc(C(=O)OCC(=O)Nc2ccc(F)cc2)c1	inactive	
S=C1SCN(CCN2CCOCC2)CN1Cc1ccccc1	inactive	
COC(=O)c1cccc(N(CC(=O)NCC2CCCO2)C(=O)CCC(=O)Nc2cc(C)on2)c1 (configuration not stated)	inactive	
CC(CCc1ccc(O)cc1)NCc1ccc(Cl)cc1Cl (configuration not stated)	inactive	
CC(C)c1ccc(S(=O)(=O)N2CCN(C(=O)c3ccc(N4CCCC4)c([N+](=O)[O-])c3)CC2)cc1	inactive	
COC(=O)c1cc(NC(=O)Cc2ccccc2[N+](=O)[O-])ccc1Cl	inactive	
O=S(=O)(c1ccc(Cl)cc1)c1nc(-c2ccco2)oc1N1CCCCC1	inactive	
CCCCC(C(=O)NC(C)(C)C)N(Cc1ccccc1)C(=O)c1snc(C(N)=O)c1N (configuration not stated)	inactive	
N#C[C@]1(S(=O)(=O)c2ccccc2)C[C@@H]2ON=C(c3cccc(Br)c3)[C@@H]2C1	11.2 µM (active)	
O=C(N/N=C/c1ccc([N+](=O)[O-])cc1)c1c[nH]c2ccccc12	inactive	
O=C(CN1C(=O)S/C(=C\c2ccccc2Cl)C1=O)NC1C=CS(=O)(=O)C1 (configuration not stated)	inactive	

SMILES	Potency	activity, negative = inhibition
Cc1ccc(Oc2cc(NC(=O)CCCn3nc(C)c([N+](=O)[O-])c3C)cc([N+](=O)[O-])c2)cc1	1 µM (active)	
CCOc1cc(NC(=O)c2ccccc2C(=O)O)c(OCC)cc1NC(=O)c1ccccc1F	inactive	
Nc1nc(-c2ccccc2)cc(-c2ccccc2)n1	inactive	
CCCOC(=O)Nc1sc2c(c1C(=O)OCC)CCC2	inactive	
COc1cc(C(=O)N[C@@H](C)C(=O)NCc2ccco2)cc(OC)c1OC	inactive	
c1ccc(CSCCc2ccncc2)cc1	inactive	
CC(=O)c1c(C)oc2ccc(NS(=O)(=O)c3ccccc3)cc12	inactive	
Oc1cccc(C2c3[nH]c4ccccc4c3CCN2Cc2cnn(-c3ccccc3)c2)c1 (configuration not stated)	inactive	
COc1ccc(C(=O)CSc2nnc(COc3ccccc3)n2Cc2ccco2)cc1	inactive	
S=C(NCCc1ccccc1)N1CCCCC1	inactive	
COc1cc(CN2CCCC(C(=O)c3ccc(SC)cc3)C2)cc(Cl)c1O (configuration not stated)	inactive	
O=C1c2cccc3c([N+](=O)[O-])ccc(c23)C(=O)N1CC1CCCO1 (configuration not stated)	5.62 µM (active)	
CCc1ccccc1NC1c2ccccc2C(=O)N1c1cccnc1 (configuration not stated)	inactive	
Cc1c(Cl)cccc1NC(=O)NCc1ccc(C)n1C	inactive	
COC(=O)c1ccc2c(=O)n(CC3CCCO3)c(=S)[nH]c2c1 (configuration not stated)	5.01 µM (active)	
O=C(/C=C/Sc1ncn[nH]1)c1ccc(Cl)cc1	4.47 µM (active)	
Cc1cccc(/C(N)=N/OC(=O)c2ccccc2Cl)c1	5.01 µM (active)	
CCOc1ccc2[nH]c(=O)c(CN(CCCO)S(=O)(=O)c3ccc(F)cc3)cc2c1	inactive	
Cc1ccc(/C=N/NC(=O)CSc2ccccn2)o1	inactive	
C=C1C(=CC=C2CCC[C@@]3(C)[C@@H]2CC[C@H]3[C@H](C)CCCC(C)C)C[C@@H](O)C[C@@H]1O	inactive	
CCOc1ccc(C(=O)NC(=S)Nc2ccc(NC(=O)C(C)C)cc2)cc1[N+](=O)[O-]	inactive	
COc1ccc(C2CC(=O)Nc3cc(C)c(C)cc32)c(OC)c1OC (configuration not stated)	inactive	

SMILES	Potency	activity, negative = inhibition
Cc1sc2ncn(CC(=O)NCCCC(=O)N(C)Cc3ccccc3)c(=O)c2c1C	inactive	
COc1cc(CN2CCC(n3nccc3NC(=O)CCCc3ccccc3)CC2)ccc1O	inactive	
COc1ccc(NC(=O)C2CCN(S(=O)(=O)c3ccc4[nH]c(=O)oc4c3)CC2)c(OC)c1	inactive	
CCN1CCN(c2cc3nc(C)n(Cc4ccccc4)c(=O)c3cc2NC(=O)c2ccccc2F)CC1	11.2 µM (active)	
Cc1nnc2n1N=C(c1ccccc1)CS2	inactive	
COc1ccc(N2CCN(S(=O)(=O)CCNC(=O)C34CC5CC(CC(C5)C3)C4)CC2)cc1	inactive	
CC(C)(C)C(=O)Cn1c(NCCO)nc2ccccc21	inactive	
NS(=O)(=O)c1ccc(Nc2nc(-c3ccccc3)cs2)cc1	inactive	
COCCNC(=O)c1ccc2c(c1)ncn2-c1ccc(C)c(Cl)c1	inactive	
CCOC(=O)C1CCCN(S(=O)(=O)c2ccc(-n3cnnn3)c(C)c2)C1 (configuration not stated)	inactive	
CCC(=C/c1sc2ccc3ccccc3c2[n+]1C)/C=C1\Sc2ccc3ccccc3c2N1C	1 µM (active)	
CC(C)OCCCNC(=O)CN1C(=O)/C(=C/c2ccccc2F)Oc2ccccc21	inactive	
CCn1ccnc1CNC(=O)CC1C(=O)NCCN1CCCc1ccccc1 (configuration not stated)	inactive	
COc1ccc(C(=O)Nc2ccc(NC(=O)C(C)C)nc2)cc1	inactive	
COc1cc(/C=N/NC(=O)c2ccccc2)ccc1OS(=O)(=O)c1ccccc1	inactive	
O=C(/C=C/c1ccccc1[N+](=O)[O-])NCC1CCCO1 (configuration not stated)	inactive	
COc1cccc(NC(=O)[C@H](Cc2c[nH]c3ccccc23)NC(=O)[C@@H]2Cc3ccccc3CN2)c1	inactive	
Cc1nc([N+](=O)[O-])cn1CC(=O)Nc1ccc(Cl)cc1	inactive	
COc1cc(NC(=O)Nc2ccc(C)cc2)cc([N+](=O)[O-])c1	inactive	
CN(C)c1ccc(-c2nc(NCCN3CCOCC3)c3ccccc3n2)cc1	inactive	
CN1C/C(=C/c2cccs2)C(=O)/C(=C\c2cccs2)C1	inactive	
CC1=CC(C)(C)Nc2ccc(OC(=O)C(Cc3ccccc3)N3C(=O)C4CCCCC4C3=O)cc21 (configuration not stated)	inactive	

SMILES	Potency	activity, negative = inhibition
COc1cc(C(=O)OCC(=O)NC(C)CCc2ccccc2)cc(OC)c1OC (configuration not stated)	inactive	
CSc1ncc(C(=O)Nc2ccc(C)cc2C)c(C)n1	inactive	
COc1cc(C(=O)NCc2cc3cc(Cl)ccc3n2C)cc(OC)c1OC	inactive	
O=C(CSc1nc2nccnc2c(=O)n1Cc1cccs1)Nc1ccccc1F	inactive	
O=C(O)c1ccccc1C(=O)NC1=NN(c2ccccc2)CC1	inactive	
COCCCNC(=S)NC(=O)c1ccc([N+](=O)[O-])cc1	17.8 µM (active)	
COc1ccc(CC(=O)Nc2nc(-c3ccc(F)c(F)c3)cs2)cc1OC	15.8 µM (active)	
CCc1ccc(N(CC(=O)NCc2cccnc2)S(=O)(=O)c2ccccc2)cc1	14.1 µM (active)	
O=C1CSC(=S)N1/N=C/c1ccc(O)c([N+](=O)[O-])c1	inactive	
CCCNC(=O)CSc1nc(Cc2ccccc2)nc2ccccc12	inactive	
CCC(=O)Nc1ccc(C(=O)Nc2ccc3c(c2)C(=O)N(CC2CCCO2)C3=O)cc1 (configuration not stated)	inactive	
S=c1[nH]nc(-c2cccnc2)n1/N=C/C(Cl)=C\c1ccccc1	7.08 µM (active)	
O=C1C(=O)N(CCN2CCOCC2)C(c2cccc(Cl)c2)/C1=C(/O)c1ccc2c(c1)OCO2 (configuration not stated)	inactive	
COc1ccc(OC)c(CNC(=O)Cn2nc(C)c3c(C)n(-c4ccc(C)cc4)nc3c2=O)c1	inactive	
CCCn1c(=O)c(C(=O)Nc2cc(C)ccn2)c(O)c2ccccc21	inactive	
O=C1Nc2ccccc2/C1=C/c1ccnc2ccccc12	inactive	
CCOc1ncccc1C(=O)NCCc1ccc(OC)cc1	inactive	
CCC(=O)N1c2ccc(S(=O)(=O)NCc3ccco3)cc2CC1C (configuration not stated)	inactive	
COC1=C(N2CCOCC2)C(=O)c2ccccc2C1=O	inactive	
